# Results reported in PubChem BioAssay AID588453 (National Center for Advancing Translational Sciences (NCATS), 2011).
# About 4,000 (1%) of roughly 390,000 compounds were called active. Roughly 4% stayed inconclusive and do not appear here. Calls come from the whole dose curve; as a rule, active = well fitted inhibition curve with a large enough effect; inconclusive = small, poorly fitted or top-dose-only effect; inactive = no such curve, though single readings can be large or run the other way. Shown is part of a subset that was picked to be rich in actives. A call without a number means that no potency is given here.
# Biological target: Thioredoxin reductase 1, cytoplasmic (Rattus norvegicus) (UniProt O89049)
# Test: qHTS Assay for Inhibitors of Mammalian Selenoprotein Thioredoxin Reductase 1 (TrxR1): qHTS; note: nearly all actives have a fitted effect of over 65% in size
# Settings: recombinant rTrxR1, NADPH fluorescence consumption, selenite substrate; series mostly up to 114 µM
# Summary of the method: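 Rat TrxR1 (90 nM in the dispensed reagent) was pre-reduced with 400 uM NADPH for 5 min at room temperature, then incubated with compound for 15 min. After 400 uM selenite was added, NADPH fluorescence (Ex 340/Em 450 nm) was followed for 8 min.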
# Potency is the fitted concentration of half-maximal effect.
# Chain of Thioredoxin reductase 1, cytoplasmic (Rattus norvegicus) (O89049 whole entry, looked up): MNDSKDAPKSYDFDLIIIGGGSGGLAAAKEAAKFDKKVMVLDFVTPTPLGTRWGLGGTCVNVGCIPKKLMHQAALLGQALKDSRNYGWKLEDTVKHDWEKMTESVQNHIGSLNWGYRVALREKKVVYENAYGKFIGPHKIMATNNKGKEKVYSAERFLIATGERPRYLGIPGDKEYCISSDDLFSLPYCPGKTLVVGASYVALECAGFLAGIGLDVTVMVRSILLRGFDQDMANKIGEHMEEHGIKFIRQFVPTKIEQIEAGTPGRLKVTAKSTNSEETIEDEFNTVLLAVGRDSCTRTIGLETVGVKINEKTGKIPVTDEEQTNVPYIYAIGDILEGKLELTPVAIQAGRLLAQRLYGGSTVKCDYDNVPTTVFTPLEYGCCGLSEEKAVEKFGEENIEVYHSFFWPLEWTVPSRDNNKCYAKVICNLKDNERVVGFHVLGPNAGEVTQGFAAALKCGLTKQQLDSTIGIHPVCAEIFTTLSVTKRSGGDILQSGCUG
SMILES,Potency,"activity change, negative = inhibition"
C=CCn1c(=S)[nH]c2scc(-c3ccco3)c2c1=O,39.8 µM (active),–
COc1cccc(N2CC(NC(=O)/C=C\c3ccccc3)CC2=O)c1 (stereo unspecified),inactive,–
NS(=O)(=O)c1ccc(NC(=O)C(=O)Nc2ccc3nc4n(c(=O)c3c2)CCCCC4)cc1,inactive,–
Cc1ccc(C2C(C#N)C(C#N)N3CCCN23)cc1 (stereo unspecified),22.4 µM (active),–
C=CC(=O)Nc1ccc(Nc2ccnc(Nc3ccc(N4CCN(C)CC4)cc3)n2)cc1,12.6 µM (active),–
CC1(C)CC(=O)C=C(NCc2ccncc2)C1,–,-12.2% [at 57.1 µM] (inactive)
COc1ccc(CN(Cc2ccccc2)C(=O)c2ccc(O)cc2)cc1COc1ccc(NC(C)=O)cc1,inactive,–
CCOC(=O)CSc1nnc(-c2ccco2)n1C,22.4 µM (active),–
COc1ccccc1CNC(=O)C(Cc1ccccc1)NS(=O)(=O)c1ccc2c(c1)oc(=O)n2C (stereo unspecified),inactive,–
COc1cc(OC)cc(C(=O)NCCc2csc3nc(-c4ccccc4F)nn23)c1,inactive,–
COc1ccc2[nH]c3c(c2c1)CCN(C(=O)CCC1CCCC1)C3c1ccc(F)cc1 (stereo unspecified),inactive,–
O=C(Nc1nc(-c2ccco2)c(-c2ccco2)s1)c1ccco1,28.2 µM (active),–
CC1CCC2(CC1)N=C(c1ccccc1)C(=O)N2CC(=O)Nc1ccc(F)c(Cl)c1 (stereo unspecified),inactive,–
Cc1ccc(NC(=O)CN2C(=O)C(c3ccc(F)cc3)=NC23CCCCCC3)c(C)c1,inactive,–
CCOC(=O)N1CCN(c2cc(C)c([N+](=O)[O-])cc2F)CC1,inactive,–
COc1ccc(-c2nc(CS(=O)CC(=O)N3CCc4ccccc4C3)c(C)o2)cc1 (stereo unspecified),7.94 µM (active),–
CCOC(=O)c1c(NC(=O)c2ccc(S(=O)(=O)N(CC)CC)cc2)sc2c1CCCCC2,inactive,–
C#CC(C)(CC)NC(=O)Cn1nnc(-c2ccc(OCc3c(F)cccc3Cl)cc2)n1 (stereo unspecified),inactive,–
Cc1cc(C)c2oc(C(=O)Nc3c(C(=O)Nc4ccccc4)oc4ccccc34)cc(=O)c2c1,inactive,–
CCn1c(SCC(=O)NNC(=O)c2ccc(OC)cc2)nnc1C(C)C,inactive,–
CSc1nnc(NC(=O)c2nc(S(=O)(=O)Cc3ccc(C)cc3)ncc2Cl)s1,15.8 µM (active),–
COc1ccc(Br)cc1C1C2C=CCC(C)C2C(=O)N1Cc1ccccc1 (stereo unspecified),22.4 µM (active),–

SMILES,Potency,"activity change, negative = inhibition"
Cc1cccc(-n2ccnc2SCC(=O)Nc2cccc3ccccc23)c1C,inactive,–
CCOC(=O)c1ccc(N2C(=O)CC(N3CCC(C(=O)OCC)CC3)C2=O)cc1 (stereo unspecified),inactive,–
Cc1ccc(SCC(CC(C)C)N2CCN(CCc3ccccc3)CCC2=O)cc1 (stereo unspecified),inactive,–
COc1ccccc1N1CCN(C(=O)C2CCN(S(=O)(=O)c3c(C)noc3/C=C/c3ccc(C)cc3)CC2)CC1,inactive,–
CCOC(=O)N1CCN(C(c2cccnc2)c2ccc3cccnc3c2O)CC1 (stereo unspecified),0.398 µM (active),–
O=C(NCC1CC1)C1(C(F)(F)F)C/C(=C\CCO)CCCO1 (stereo unspecified),inactive,–
Cc1ccc(Cn2c(C)nc3c(c2=O)c2nc4ccccc4nc2n3Cc2ccco2)cc1,10 µM (active),–
COc1ccc(CCNc2nc(-c3ccc(F)cc3)cc(C(F)(F)F)n2)cc1OC,inactive,–
CN(C)C1=C2C=CC=CC2/C(=C2/C=Cc3ccccc32)C=C1 (stereo unspecified),inactive,–
Cc1ccc(Cn2c(=O)n(Cc3nc(-c4ccccc4)no3)c(=O)c3cc4c(cc32)OCO4)cc1,inactive,–
COc1cc(C(=S)N2CCOCC2)cc(OC)c1OC(=O)c1ccc([N+](=O)[O-])cc1[N+](=O)[O-],inactive,–
O=[N+]([O-])c1c(NCCO)cc(Sc2nc3ccccc3s2)c2nonc12,1.12 µM (active),–
COCCCn1c(-c2cccs2)nc2nc3ccccc3nc21,inactive,–
O=C1/C(=C\c2ccc(O)cc2)CCC1CNc1ccc(Cl)cc1 (stereo unspecified),22.4 µM (active),–
CCCSc1ncc(Cl)c(C(=O)Nc2c(C(=O)Nc3ccccc3)oc3ccccc23)n1,inactive,–
O=C(CSc1nc2ccccc2nc1Cc1ccccc1)N1CCCCC1,inactive,–
O=C(Nc1ccc2nc(SCCOc3ccccc3Cl)sc2c1)c1ccco1,inactive,–
COc1ccc(CCC(=O)NCCc2csc(-c3ccc(Cl)cc3)n2)cc1,inactive,–
COc1cc2[nH]c(=S)n(Cc3ccc(C)o3)c(=O)c2cc1OC,8.91 µM (active),–
Nc1ccc(/C=C/c2ccnc3ccccc23)c([N+](=O)[O-])c1,inactive,–
COc1ccccc1-n1c(-c2cc(-c3ccco3)[nH]n2)n[nH]c1=S,44.7 µM (active),–
CCc1ccc(NC(=O)CCCc2nnc3n(CCCOC)c(=O)c4sccc4n23)cc1,inactive,–

SMILES,Potency,"activity change, negative = inhibition"
O=C(Cn1c(-c2cccs2)cc2ccccc21)NCCc1ccc(Cl)cc1,inactive,–
COC(=O)C1=C(C(=O)OC)[C@@H]2N(Cc3ccccc3)c3ccccc3[C@@]23C[C@@H](C(=O)OC)N(S(=O)(=O)c2ccc(C(F)(F)F)cc2)C3=N1,inactive,–
CCOC(=O)c1scc(-c2ccc(C)cc2)c1S(=O)(=O)Nc1cc(C)ccc1C,inactive,–
Cc1c(Cl)cccc1NC(=O)Cn1cc(C(=O)c2cccs2)c2ccccc21,inactive,–
COc1ccc(N2CCN(C(=O)CSCc3nc(-c4ccccc4Cl)oc3C)CC2)cc1,inactive,–
Cc1cc(C)cc(NC(=O)CSc2nc3nccnc3c(=O)n2CCc2c[nH]c3ccccc23)c1,inactive,–
CCOC(=O)C(=Cc1ccccc1OC)C(=O)OCC,44.7 µM (active),–
CCOc1cccc(CC(=O)N2CCc3c([nH]c4ccccc34)C2c2ccc(F)cc2)c1OCC (stereo unspecified),inactive,–
COc1ccc(Cl)cc1C(=O)NNC(=S)NC(=O)/C=C/c1ccco1,inactive,–
Cc1cc2c(cc3c(SCc4nc(-c5ccccc5)oc4C)nnc(C)n32)o1,inactive,–
CCOc1ccc(NC(=O)Cn2c(=O)n(CCCC(=O)NCc3ccc4c(c3)OCO4)c(=O)c3ccccc32)cc1,inactive,–
COc1ccc(-c2nc(CN3CCN(c4ncccn4)CC3)c(C)o2)cc1C,inactive,–
Cc1cccc(NC(=O)COC(=O)c2ccccc2OCc2cccc(Br)c2)c1,inactive,–
CN(C)c1cccc2ccccc12,inactive,–
O=C(CSc1ccc(-c2cccs2)nn1)Nc1ccccc1F,inactive,–
Cc1ccc(C)c(OCC(=O)Nc2sc3c(c2C#N)CCCC3)c1C,inactive,–
N#CCCN1CCN(S(=O)(=O)c2ccc(S(=O)(=O)N3CCCC3)cc2)CC1,inactive,–
COc1ccccc1CN1CCNC(=O)C1CC(=O)N(C)CC1CCOCC1 (stereo unspecified),inactive,–
CC(=O)c1ccc[n+](C(C)CCC(C)[n+]2cccc(C(C)=O)c2)c1 (stereo unspecified),inactive,–
C=C1C=C(C(F)F)n2ncc(C(=O)NCCc3ccccc3OC)c2N1,inactive,–
Cc1cccc(CNC(=O)c2cnc3sc(N4CCCCC4)nn3c2=O)c1,inactive,–
O=C(O)CCc1cccnc1,inactive,–
